Test results reported in PubChem BioAssay AID559 (PCMD, 2006).
The whole screen tested about 62,000 compounds, of which about 100 (0.2%) were called active. Shown is part of a subset that was picked to be rich in actives. Unmarked numbers belong to inactive results. No stated cut-off is given here; in the data, active means inhibition above about 20%; inactive means the rest.

What follows are compounds tested against DNA-directed RNA polymerase subunit beta (Escherichia coli (strain K12)) (UniProt P0A8V2) (assay: bacterial RNA polymerase transcription inhibition – biochemical (AID 559;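 further: 0% = enzyme without compound and 100% = no enzyme blank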)). Settings: E. coli RNA polymerase, fluorescence transcription assay; hits give high values;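 tested at 10 µM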.
Chain of DNA-directed RNA polymerase subunit beta (Escherichia coli (strain K12)) (P0A8V2 whole entry, looked up): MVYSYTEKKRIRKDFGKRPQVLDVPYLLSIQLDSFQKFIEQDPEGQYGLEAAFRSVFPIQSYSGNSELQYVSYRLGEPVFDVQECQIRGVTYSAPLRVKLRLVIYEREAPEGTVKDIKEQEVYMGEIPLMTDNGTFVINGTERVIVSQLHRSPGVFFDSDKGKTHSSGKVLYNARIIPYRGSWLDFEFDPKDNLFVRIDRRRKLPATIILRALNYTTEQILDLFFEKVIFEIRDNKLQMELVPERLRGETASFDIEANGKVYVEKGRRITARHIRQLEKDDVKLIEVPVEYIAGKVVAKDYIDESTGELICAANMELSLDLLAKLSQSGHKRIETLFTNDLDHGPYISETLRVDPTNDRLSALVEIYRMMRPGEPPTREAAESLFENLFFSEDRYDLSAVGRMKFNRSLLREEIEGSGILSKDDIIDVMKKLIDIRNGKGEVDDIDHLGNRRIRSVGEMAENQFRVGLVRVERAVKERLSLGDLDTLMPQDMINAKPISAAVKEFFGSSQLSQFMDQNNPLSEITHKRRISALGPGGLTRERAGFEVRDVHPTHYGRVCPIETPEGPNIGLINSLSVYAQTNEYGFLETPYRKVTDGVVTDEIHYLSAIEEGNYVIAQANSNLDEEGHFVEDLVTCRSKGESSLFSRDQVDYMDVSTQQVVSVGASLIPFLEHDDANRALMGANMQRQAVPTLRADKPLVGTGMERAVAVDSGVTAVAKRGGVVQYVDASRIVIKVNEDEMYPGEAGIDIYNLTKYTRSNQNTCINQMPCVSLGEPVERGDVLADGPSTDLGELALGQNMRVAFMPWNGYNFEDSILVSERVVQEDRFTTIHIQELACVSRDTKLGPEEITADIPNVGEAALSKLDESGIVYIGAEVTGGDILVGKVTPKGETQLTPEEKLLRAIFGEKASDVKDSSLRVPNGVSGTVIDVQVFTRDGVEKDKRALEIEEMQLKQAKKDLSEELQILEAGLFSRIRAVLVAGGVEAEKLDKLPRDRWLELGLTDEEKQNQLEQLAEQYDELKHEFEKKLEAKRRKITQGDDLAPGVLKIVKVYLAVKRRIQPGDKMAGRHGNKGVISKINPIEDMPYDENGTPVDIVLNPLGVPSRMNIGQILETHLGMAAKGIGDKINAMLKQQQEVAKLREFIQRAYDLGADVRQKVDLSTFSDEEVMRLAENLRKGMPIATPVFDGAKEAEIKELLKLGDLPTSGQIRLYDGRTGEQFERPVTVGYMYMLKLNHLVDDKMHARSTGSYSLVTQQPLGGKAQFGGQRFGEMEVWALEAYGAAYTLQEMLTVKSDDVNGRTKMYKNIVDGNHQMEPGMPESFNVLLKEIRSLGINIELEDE

Row | SMILES | inhibition
1 | O=CN1CCN(C2CC(=O)N(c3ccc4c(c3)OCO4)C2=O)CC1 (stereo not drawn) | -2.9%
2 | COc1ccc(CNC(=O)c2c(C)cc(=O)oc2C)cc1OC | 8.6%
3 | O=C(NC1CCCCC1)n1c(=O)oc2cc(S(=O)(=O)N3CCCCC3)ccc21 | 5.56%
4 | c1cnn(-c2cc(N3CCOCC3)ncn2)c1 | -13.1%
5 | Cc1nnc(NC(=O)CSc2nccn2-c2cccc(C)c2C)s1 | 8.46%
6 | CC(C)[C@H](NC(=O)Nc1ccc(S(N)(=O)=O)cc1)C(=O)O | 3.2%
7 | COCCCN(C(=O)Cn1ncc2c(=O)oc3ccc(C)cc3c21)C(C)c1ccncc1 (stereo not drawn) | 5.04%
8 | O=C(CCCOc1ccccc1)Nc1cccc(C(=O)O)c1 | 5.97%
9 | Cc1cc(C)nc(NC2=NCC(=O)N2c2ccc(Cl)cc2)n1 | 9.3%
10 | CCCn1c(SCC(=O)Nc2c(C)cccc2C)nnc1C(C)C | -6.26%
11 | CC(=O)C1C(c2ccc(Cl)cc2)NC(=O)NC1(O)C(F)(F)F (stereo not drawn) | 5.59%
12 | Cc1ccc(S(=O)(=O)N2CCN(C(=O)CCC(=O)NC3CCCc4ccccc43)CC2)cc1 (stereo not drawn) | 8.3%
13 | O=C(O)C1CC=CCC1C(=O)NCCc1ccccc1 (stereo not drawn) | -1.18%
14 | Fc1ccccc1OCCCCn1cncn1 | 2.62%
15 | CCOc1cc(-c2nc3cc(C)ccn3c2NCC2CCCO2)ccc1O (stereo not drawn) | 6.06%
16 | O=C(CNS(=O)(=O)c1cccc(C(F)(F)F)c1)Nc1ccccc1F | 12.6%
17 | O=C(Nc1ccccc1F)c1cc(S(=O)(=O)N2CCCCC2)cs1 | -4.61%
18 | CCCOc1ccc(C2C(C(=O)c3ccc(C)o3)=C(O)C(=O)N2CCCn2ccnc2)cc1 (stereo not drawn) | 5.52%
19 | O=C(NCC1CCCO1)C(C(=O)c1ccccc1)n1cc(Cl)ccc1=O (stereo not drawn) | -2.02%
20 | COc1ccccc1C1/C(=C(/O)c2ccc(C)cc2)C(=O)C(=O)N1Cc1ccco1 (stereo not drawn) | 10.3%
21 | NS(=O)(=O)c1cc2c(cc1Cl)NC(C(Cl)Cl)NS2(=O)=O (stereo not drawn) | 8.21%
22 | CC(=O)Oc1cccc(N2C(=O)C3CC=C(Cl)CC3C2=O)c1 (stereo not drawn) | 9.02%
23 | CCOC(=O)c1ccc(NC(=O)CSc2ncccn2)cc1 | 18.1%
24 | CSc1nc2ccc(S(=O)(=O)N3CCc4ccccc43)cc2s1 | 0.59%

Row | SMILES | inhibition
25 | CC1CCN(Cc2nc3c(c(=O)n(C)c(=O)n3C)n2Cc2cccc3ccccc23)CC1 | 11.8%
26 | CC(=O)c1nc(N2C(=O)C3CC=C(C)CC3C2=O)sc1C (stereo not drawn) | 8.57%
27 | CCC(=O)Nc1cccc(NC(=O)c2cccnc2)c1 | 1.22%
28 | COc1c(C)cccc1C(=O)Nc1cc(Cl)ccc1N1CCOCC1 | 5.92%
29 | COc1ccc(-n2nnc3c(=O)n(CC(=O)OCc4ccccc4)cnc32)cc1 | 1.78%
30 | CCC(C)(C(=O)NC1CCCC1)N(C(=O)CNC(C)=O)c1ccc(C)cc1 (stereo not drawn) | 2.29%
31 | COCCN(CC(=O)Nc1ccccc1C)S(=O)(=O)c1ccc(S(=O)(=O)N2CCCC2)cc1 | 4.44%
32 | CC(C)NS(=O)(=O)c1ccc(NC(=O)c2cccnc2)cc1 | 4.79%
33 | Cc1cc(C(=O)COC(=O)CCCN2C(=O)c3ccccc3C2=O)c(C)n1C | 4.5%
34 | COc1cc(C2C3C(=O)N(c4ccccc4)C(=O)C3ON2c2ccccc2)ccc1O (stereo not drawn) | 6.83%
35 | CCn1c(SCC(=O)Nc2cccc(F)c2)nnc1-c1cc2cc(Br)ccc2o1 | 9.56%
36 | CC(C)Cc1cc(C(=O)NCCc2ccccc2)no1 | -0.72%
37 | O=C(Nc1cc(N2CCOCC2)ncn1)NC1(C(F)(F)F)Oc2ccc(Cl)cc2O1 (stereo not drawn) | 35.4% (active)
38 | Cn1c(=O)cc(OCCCC(=O)N2CCN(Cc3ccc4c(c3)OCO4)CC2)c2ccccc21 | 14.1%
39 | CC1(c2ccccc2Cl)NC(=O)N(CC(=O)NC(=O)NCc2ccco2)C1=O (stereo not drawn) | 3.56%
40 | O=C(CCS(=O)(=O)Cc1ccccc1F)NCCCN1CCCCC1 | 2.74%
41 | Cc1cc(C)n(C(=O)c2ccc(S(=O)(=O)N3CCCC3)cc2)n1 | -6.35%
42 | COc1cccc2sc(Nc3nc(C)c(C(C)=O)s3)nc12 | -0.4%
43 | O=S(=O)(c1ccc(OCC(O)CN2CCN(c3ccccc3Cl)CC2)cc1)N1CCOCC1 (stereo not drawn) | 1.46%
44 | COc1cccc(C(CC(=O)NCCN2CCOCC2)NS(=O)(=O)c2ccc(C)cc2)c1OC (stereo not drawn) | 4.2%
45 | CC(C)(C)c1cc(CN2CCN(CCC#N)CC2)cc(C(C)(C)C)c1O | 2.69%
46 | C=CCOc1ccc(C2/C(=C(\O)c3c(C)[nH]c(C(=O)OC)c3C)C(=O)C(=O)N2CCN(C)C)cc1 (stereo not drawn) | -5.38%
47 | COc1ccc(OCC(=O)OCC(=O)Nc2ccc(S(=O)(=O)N3CCCCC3)cc2)cc1 | 6.57%
48 | O=C1CC(c2ccccc2)C(=O)N1c1cccc(O)c1 (stereo not drawn) | 4.1%
